Experimental data published in PubChem BioAssay AID1159580 (chemical genetic matrix, 2015).
Hit rate of the full screen: of about 5,500 compounds, about 2,000 (36%) were called active. About 18% were inconclusive and are not listed. No stated cut-off is given here; in the data, active means normalized growth mostly below about 0.91 (no sharp cut-off); inconclusive means no clear call, values can overlap the other calls; inactive means mostly above about 0.92. This is one part of the list.

Experiment: chemical genetic growth profiling, strain panel (AID 1159580);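 further: tested at 20 µM; growth read once vehicle control cultures reached saturation at 30 °C; 1 = growth at the plate median or of vehicle wells; lower values mean less growth of the strain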
Conditions: S. cerevisiae deletion strains, growth OD

Measured: normalized growth

CC1CC[C@@]2(OC1)O[C@H]1CC3C4CC[C@@H]5CC(=O)CC[C@]5(C)C4CC[C@]3(C)[C@H]1[C@@H]2C (stereo not given in full)
inactive: locus YBR021W, strain FUR4, active compounds read low 1.01 | locus YBR229C, strain ROT2, active compounds read low 1.01 | locus YCL029C, strain bik1, active compounds read low 1.01 | locus YDL035C, strain GPR1, active compounds read low 1.05 | locus YDL074C, strain BRE1, active compounds read low 1.04 | locus YDL101C, strain DUN1, active compounds read low 0.975 | locus YDL134C, strain PPH21, active compounds read low 0.982 | locus YDL185W, strain tfp1, active compounds read low 0.982 | locus YDL192W, strain arf1, active compounds read low 1.01 | locus YDR101C, strain arx1, active compounds read low 1.02 | locus YDR150W, strain NUM1, active compounds read low 1 | locus YDR162C, strain NBP2, active compounds read low 1 | locus YDR318W, strain mcm21, active compounds read low 1 | locus YDR388W, active compounds read low 0.993 | locus YDR502C, strain sam2, active compounds read low 0.974 | locus YER110C, active compounds read low 0.994 | locus YER155C, strain BEM2, active compounds read low 0.985 | locus YER167W, strain BCK2, active compounds read low 1 | locus YGL078C, strain dbp3, active compounds read low 0.963 | locus YGL086W, strain mad1, active compounds read low 0.989 | locus YGL248W, strain PDE1, active compounds read low 0.973 | locus YGR078C, strain PAC10, active compounds read low 0.993 | locus YGR135W, strain pre9, active compounds read low 0.948 | locus YGR252W, strain gcn5, active compounds read low 0.997 | locus YHR079C, strain IRE1 (second series), active compounds read low 0.996 | locus YHR094C, strain hxt1, active compounds read low 0.985 | locus YHR129C, strain ARP1, active compounds read low 0.996 | locus YHR200W, strain rpn10, active compounds read low 0.987 | locus YIL066C, strain RNR3, active compounds read low 1.02 | locus YIL073C, strain SPO22, active compounds read low 0.983 | locus YIL125W, strain kgd1, active compounds read low 1 | locus YIR030C, strain dcg1, active compounds read low 0.98 | locus YJL095W, strain BCK1, active compounds read low 0.977 | locus YJL134W, strain LCB3, active compounds read low 0.991 | locus YJL168C, strain set2, active compounds read low 0.986 | locus YJL187C, strain SWE1 (second series), active compounds read low 0.968 | locus YKL009W, strain mrt4, active compounds read low 0.986 | locus YKL068W, active compounds read low 0.985 | locus YKL085W, strain MDH1 (second series), active compounds read low 0.984 | locus YKL085W, strain MDH1, active compounds read low 0.984 | locus YKR001C, strain vps1, active compounds read low 0.986 | locus YLR039C, strain RIC1, active compounds read low 0.996 | locus YLR058C, strain SHM2, active compounds read low 0.999 | locus YLR102C, strain apc9, active compounds read low 0.984 | locus YLR268W, strain sec22, active compounds read low 1.04 | locus YLR342W, strain FKS1 (second series), active compounds read low 1.07 | locus YLR371W, strain rom2, active compounds read low 1.01 | locus YLR418C, strain cdc73, active compounds read low 0.942 | locus YML016C, strain PPZ1, active compounds read low 0.988 | locus YML032C, strain rad52, active compounds read low 1.01 | locus YML124C, strain tub3, active compounds read low 0.995 | locus YMR078C, strain ctf18, active compounds read low 0.985 | locus YMR223W, strain ubp8, active compounds read low 0.996 | locus YMR307W, strain GAS1, active compounds read low 0.94 | locus YNL067W, strain RPL9B, active compounds read low 0.966 | locus YNL233W, strain BNI4, active compounds read low 0.972 | locus YNL250W, strain rad50, active compounds read low 0.929 | locus YNL271C, strain bni1, active compounds read low 0.981 | locus YNL298W, strain CLA4, active compounds read low 1 | locus YNL307C, strain MCK1, active compounds read low 0.986 | locus YNR052C, strain pop2, active compounds read low 0.972 | locus YOL006C, strain TOP1, active compounds read low 1.16 | locus YOL012C, strain htz1 1.11 | locus YOL147C, strain pex11, active compounds read low 1.01 | locus YOR061W, strain CKA2, active compounds read low 1.01 | locus YOR069W, strain VPS5, active compounds read low 0.989 | locus YOR136W, strain idh2, active compounds read low 0.992 | locus YOR144C, strain elg1, active compounds read low 0.992 | locus YOR184W, strain ser1, active compounds read low 1.06 | locus YOR316C, strain cot1, active compounds read low 0.986 | locus YPR119W, strain clb2, active compounds read low 0.985 | locus YPR141C, strain kar3, active compounds read low 0.973 | locus YPR163C, strain tif3, active compounds read low 0.993 | locus YPR167C, strain met16, active compounds read low 0.985 | strain wtn01, active compounds read low 1.01
